# Source: PubChem BioAssay
# RXFP1 agonist: qHTS Assay for Agonists of the Relaxin Receptor RXFP1; HEK293T-RXFP1 cAMP TR-FRET, 30 min; response scale: percent of porcine relaxin response, buffer zero; Relaxin receptor 1 (Homo sapiens), Q9HBX9; 0.3% of 370,000 active; Potency, µM (top dose mostly 57.5 µM), inactives show at the top dose activation, most hits filed as activators; note: potency is the fitted concentration of half-maximal effect; % is set by controls: 0 for no effect and ±100 for the full control effect; nearly all actives have a fitted effect of over 60% in size
# Target sequence (Q9HBX9 whole entry, looked up): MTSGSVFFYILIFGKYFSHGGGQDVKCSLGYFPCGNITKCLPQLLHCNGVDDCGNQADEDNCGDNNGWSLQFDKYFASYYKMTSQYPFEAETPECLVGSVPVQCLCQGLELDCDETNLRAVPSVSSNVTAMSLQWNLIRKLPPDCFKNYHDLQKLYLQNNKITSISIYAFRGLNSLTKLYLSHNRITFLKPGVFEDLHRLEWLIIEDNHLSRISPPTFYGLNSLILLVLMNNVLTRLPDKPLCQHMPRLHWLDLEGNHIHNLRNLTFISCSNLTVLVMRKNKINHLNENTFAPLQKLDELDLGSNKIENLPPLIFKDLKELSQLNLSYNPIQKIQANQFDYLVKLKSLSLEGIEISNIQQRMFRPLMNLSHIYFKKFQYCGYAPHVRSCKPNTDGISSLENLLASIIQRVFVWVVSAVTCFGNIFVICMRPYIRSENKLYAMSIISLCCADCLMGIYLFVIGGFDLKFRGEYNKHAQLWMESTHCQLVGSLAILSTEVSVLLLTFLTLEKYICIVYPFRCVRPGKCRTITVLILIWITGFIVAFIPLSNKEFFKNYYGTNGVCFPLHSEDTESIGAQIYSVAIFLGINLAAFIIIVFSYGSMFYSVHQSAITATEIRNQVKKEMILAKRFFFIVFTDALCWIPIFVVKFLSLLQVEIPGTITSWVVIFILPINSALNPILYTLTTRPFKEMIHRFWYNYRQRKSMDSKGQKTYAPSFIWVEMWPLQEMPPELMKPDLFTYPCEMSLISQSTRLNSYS
#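 cAMP rise read by TR-FRET after 30 min, 37C compound exposure (up to 58 uM) in RXFP1-transfected HEK293 cells with Ro 20174 present. EC50 from Hill-equation fits, with 29 nM porcine relaxin as 100% and buffer as basal.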
# miR-21 reporter: qHTS Assay for Modulators of miRNAs and/orActivators of miR-21 | HeLa miR-21 FLuc reporter, luciferase, 48 h | Potency, µM (series often up to 38.3 µM), inactives show at the highest dose activity change, positive = activation, hits mostly activators | 340,000 tested, under 10 active;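 note: % of control where 0% means no effect; miR-21 action dims this reporter so a rising signal means less miR-21 action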
#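 HeLa cells endogenously expressing miR-21, stably carrying CMV-driven firefly luciferase with a downstream miR-21 binding site, 2000 cells/well. Titrations up to approximately 40 uM, 48 hours; luciferase luminescence read.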
# PINK1 expr mod: A Quantitative High throughput Screen to Identify Chemical Modulators of PINK1 Expression; PINK1 immunofluorescence, high-content cytometry, 24 h; Potency, µM (titrated, usually from 76.6 µM), for inactives: top-dose activation (PINK1 increase), usual class: activators; 0.2% of 410,000 active; AID 624263, 2012; active = well fitted activation curve with a large enough effect; inconclusive = small, poorly fitted or top-dose-only effect; cell line not stated here; note: potency is the fitted concentration of half-maximal effect; % of control where 0% means no effect; nearly all actives have a fitted effect of over 65% in size
#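 Measures PINK1 amount and localization on or inside mitochondria by immunofluorescence. Stable cells get compounds at 5 concentrations for 24 hours before fixation and staining; CCCP controls included.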
# RXFP1 antag: qHTS Assay for Antagonists of the Relaxin Receptor RXFP1; Relaxin receptor 1 (Homo sapiens), Q9HBX9; HEK293-RXFP1, relaxin-stimulated cAMP HTRF, 30 min; active compounds read low; activity change, negative = inhibition, % at 57.5 µM; 0.59% of 350,000 active; AID 1259400, 2018;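 active = activity change of -60% or lower, but not beyond a set lower limit; inconclusive = change between -60% and -40%, or beyond the set limit; inactive = change above -40%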; note: % is set by controls: 0 for no effect and ±100 for the full control effect
# TCR activator: Activators of T cell receptors: qHTS campaign; 330,000 tested, under 10 active; primary human leukocytes, anti-CD3, IL-2 HTRF, 48 h; Potency, µM (series often up to 9.22 µM), for the others: top-dose activation of IL-2 secretion, most hits filed as activators; note: % of control where 0% means no effect
#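 Primary human leukocytes receive a-CD3 beads and test compound and are incubated 48 hr. Secreted IL-2 is then assayed by HTRF, measuring 665nm acceptor emission after 320nm excitation of the europium donor.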
# IL2 activator: qHTS of IL-2 Activators; 0.065% of 360,000 active; activation, % (series mostly up to about 46 µM); AID 652025, 2013; IL-2 activation reporter assay, cell-based qHTS; stimulated with anti-CD3/CD4/CD28 beads; in transgenic mouse T cells; in the data active = activation above about 50%; inconclusive = mostly about 30% to 49%; note: 0% is about no effect
#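 EGFP and DsRed fluorescence is measured by plate cytometry in unstimulated transgenic mouse T cells exposed to compound for 60 minutes, then stimulated 18 hours at 37 degrees C with anti-CD3/anti-CD4 beads plus anti-CD28.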
# * marks the source's active call; other numbers are inactive results; ? = inconclusive; nt = not tested or not shown; ! = not confirmed by another sample; [ ] = remark or other dose. In the library only some 0.78% were active in any assay of this set; here they are far more common. Unless noted, calls come from the whole dose curve; as a rule, active = well fitted curve in the direction sought with a large enough effect; inconclusive = small, poorly fitted or top-dose-only effect, or another doubt; inactive = no such curve, though single readings can be large; an effect the other way counts as inactive or inconclusive.
SMILES,RXFP1 agonist,miR-21 reporter,PINK1 expr mod,RXFP1 antag,TCR activator,IL2 activator
COc1cc(/C=C(\C#N)c2nc3ccccc3o2)ccc1O,-1.5%,-7.8%,7.2%,-0.4,2.3%,15.8
COc1ccc(NC(=O)C2CC23CCN(Cc2cccc4ncccc24)CC3)cc1Cl (stereo not given),nt,nt,0.7%,nt,nt,nt
CCC1C(=O)NCCN1Cc1ccc2c(c1)CN(Cc1cc(OC)ccc1OC)CCO2 (stereo not given),nt,nt,-0.1%,nt,nt,nt
COc1ccc(C(C)N(C)Cc2nc(N3CCN(C(=O)c4ccco4)CC3)c3ccccc3n2)cc1 (stereo not given),nt,nt,1.5%,nt,nt,nt
N#CC1=C2SCN(Cc3ccccc3)CN2C(=O)CC1c1ccc2c(c1)OCO2 (stereo not given),0.1%,-1.8%,-2.0%,-19.8,3.1%,2.8
CC(=O)n1c2ccccc2c2ccccc21,-0.1%,-0.3%,1.6%[38.3 µM],4.6,2.6%,2.4
Cc1c(N)cccc1C(F)(F)F,nt,nt,nt,-9.2,nt,nt
COc1ccc(NC(=O)/C(Cl)=C(/Cl)S(=O)(=O)Cc2ccc(C)cc2)cn1,0.0%,?,-1.8%,-70.9*,6.6%,-4.5
CCOC(=O)c1ccc(NC(=O)C(CC)Sc2nncn3c2cc2oc(C)cc23)cc1 (stereo not given),14.2%,-11.8%,1.3%,-79.5*,nt,nt
COc1ccc(NC(=O)Cn2c(=O)n(-c3ccc(OC)cc3)c(=O)c3ccc(C(=O)NCc4ccc(C)cc4)cc32)cc1,13.4%,-14.9%,5.8%,nt,nt,nt
COc1ccc(C(=O)NCCCN2CCN(CCCNC(=O)c3ccc(OC)c(OC)c3)CC2)cc1OC,0.2%,nt,1.3%,-74.5*,0.1%,-0.2
Cc1ccc(/C=C/C(=O)c2ccc(C)cc2)cc1,-0.7%,-17.6%,?,5.9,0.0%[46.1 µM],-1.5
O=C(NCCN1CCOCC1)c1cnn(-c2nccc(-c3cc4ccccc4o3)n2)c1C1CC1,nt,nt,4.9%,nt,nt,nt
CCC(=O)N[C@@H]1c2ccccc2C2(CCN(Cc3[nH]c4c(Cl)cccc4c3C)CC2)[C@H]1OC,nt,nt,0.7%,nt,nt,nt
CSc1ccc(CCNC(=O)CCCn2c(=O)c3cccn3c3ccccc32)cc1,3.6%,?,0.5%,-75.3*,nt,nt
Brc1ccc(-c2ccc(CNCCSc3nnnn3-c3ccccc3)o2)cc1,14.1µM*,?,-0.7%,6.0,nt,nt
COC(=O)[C@@H]1CCCN1C(=O)c1c(OC)cc(=O)n2c1CCN(Cc1ccc3c(c1)CCO3)CC2,nt,nt,0.1%,nt,nt,nt
COc1ccc(-n2nc(C(=O)NCC(=O)NCCCN3CCOCC3)c3ccccc3c2=O)cc1OC,14.1µM*,-3.7%,-1.1%,11.5,-5.8%,4.6
NC1[C@H]2CN(c3nc4c(cc3F)c(=O)c(C(=O)O)cn4-c3ccc(F)cc3F)C[C@@H]12 (stereo not given in full),nt,nt,nt,-30.6,nt,nt
Cc1ccc(C(=O)/C=C/C(=O)c2ccc(C)cc2)cc1,-1.6%,0.0%,-1.2%,-66.5*,-3.8%,-6.4
CC(NC(CCc1ccccc1)C(=O)O)C(=O)N1C(=O)N(C)CC1C(=O)O (stereo not given),nt,nt,nt,6.7,nt,nt
COC(=O)c1c(NC(=S)Nc2ccccc2Cl)sc(C)c1C,7.8%,-2.8%,nt,-107.2*,nt,-2.0
CCCC1(c2ccccc2)NC(=O)N(CC(=O)Nc2sc(-c3ccccc3)cc2C(=O)OCC)C1=O (stereo not given),28.2µM*,-12.0%,0.3%,-7.2,-31.2%,-0.2
CN(C)CCNc1nc2sc3c(c2c(=O)n1Cc1ccccc1)CCCCC3,-0.1%,-10.3%,-3.0%,-91.7*,-4.4%,-0.4
CC(C)Cn1c(SCC(=O)NC(=O)NC2CCCC2)nc2ccccc21,0.5%,13.3%,-1.8%[38.3 µM],-66.0*,3.0%,-1.1
SMILES,RXFP1 agonist,miR-21 reporter,PINK1 expr mod,RXFP1 antag,TCR activator,IL2 activator
CCCCOC(=O)CNc1n[nH]c(=S)[nH]c1=O,?,-3.5%,8.7%[38.3 µM],-63.5*,7.8%,0.0
CCOC(=O)c1cc(-c2ccccc2)sc1NC(=O)CN1C(=O)c2ccccc2C1=O,nt,nt,1.4%,-3.3,0.9%,0.9
COc1ccc2c(c1)CC(N1CCN(C)CC1)c1cc(OC)ccc1S2 (stereo not given),nt,nt,-2.0%,-115.0*,-2.3%,-0.7
COc1ccc(CN2CCOc3ccc(CN4CCC(Oc5cccnc5)CC4)cc3C2)c(F)c1,nt,nt,1.0%,nt,nt,nt
COC(=O)C1=C(C)N(c2ccc(C)c(C)c2)/C(=C/c2ccco2)C1=O,3.0%,-1.7%,6.4%,-16.8,-0.7%,71.3*
CCOc1cccc(-c2c(C(=O)N/N=C(\C)c3ccncc3)nnn2-c2nonc2N)c1,-2.6%,-0.8%,-0.4%,-62.5*,6.9%,-3.6
COc1cc(=O)n2c(c1C(=O)NCc1ccco1)CCN(Cc1cccc(C(F)(F)F)c1)CC2,nt,nt,1.5%,nt,nt,nt
CCC(Sc1nc2cc3c(cc2c(=O)n1CCCC(=O)NCc1ccc(OC)cc1)OCO3)C(=O)NCCCOC (stereo not given),-0.2%,3.7%,-0.3%,-77.2*,nt,nt
COc1ccc(-n2c(=O)c3ccc(C(=O)NCc4ccc(C)cc4)cc3n(CC(=O)Nc3cccc(F)c3)c2=O)cc1,31.6µM*,-4.0%,3.5%,nt,nt,nt
NS(=O)(=O)c1ccc(NNC(=O)c2ccccc2)cc1,0.0%,0.7%,2.2%,1.4,9.4%,0.3
COc1ccc(-n2nc(C(=O)NCC(=O)NCCCN3CCOCC3)c3ccccc3c2=O)cc1,15.8µM*,3.1%,2.3%,31.6,-2.7%,0.2
CCOC(=O)C1=C(C)N(c2ccc(C)c(C)c2)C(=O)/C1=C\c1ccco1,-1.0%,-13.2%,1.4%[38.3 µM],5.0,-2.4%,-2.3
CC(CNC(=O)CCCn1c(=O)c2cccn2c2ccccc21)c1ccccc1 (stereo not given),-1.7%,-4.6%,0.6%,-78.1*,nt,nt
CC1=CC(=O)C=C(C)C1=NOS(=O)(=O)c1ccccc1,-1.0%,?,-0.9%,-84.2*,-2.3%,-3.1
COc1ccc(NC(=O)/C(Cl)=C(/Cl)S(=O)Cc2ccccc2Cl)cn1 (stereo not given),0.1%,?,-1.7%,-117.5*,-2.2%,-1.3
Cc1cc2c(c(-c3ccc4nc(C)ccc4c3)c1)OC(CNC(=O)Cc1ccn(C)c1)C2 (stereo not given),nt,nt,0.5%,nt,nt,nt
N#C/C(=C1\SCC(c2ccccc2Cl)S1)n1ccnc1 (stereo not given),nt,nt,nt,17.0,nt,nt
COc1ccccc1NC(=O)COC(=O)CC(C)(C)CC1=NS(=O)(=O)c2ccccc2N1,-1.3%,13.0%,1.9%,-83.0*,0.1%,-6.3
CCC(C)n1nnc2c(=O)oc3ccccc3c21 (stereo not given),0.1%,0.2%,2.5%[38.3 µM],-7.4,5.3%,2.5
CC(C)(CNC(=O)c1cnn(-c2nccc(-c3cc4ccccc4o3)n2)c1C1CC1)N1CCOCC1,nt,nt,0.1%,nt,nt,nt
